A selection: hits, their analogues and other compounds. The true share with any hit is near 9.4%.
HPGD block – HPGD (human) dehydrogenase inhibition; AID 894; 150,000 compounds, 4.3% hits; purified HPGD, NADH fluorescence kinetic, PGE2 substrate; Potency, µM, inactives show at the highest dose activity change, negative = inhibition, actives largely listed as inhibitors; active = well fitted inhibition curve with a large enough effect, not every such curve was filed as active; inconclusive = small, poorly fitted or top-dose-only effect, or another doubt; inactive = no such curve, though single readings can be large or run the other way; note: potency is the fitted concentration of half-maximal effect; % is set by controls: 0 for no effect and ±100 for the full control effect
Target sequence (P15428 whole entry, looked up): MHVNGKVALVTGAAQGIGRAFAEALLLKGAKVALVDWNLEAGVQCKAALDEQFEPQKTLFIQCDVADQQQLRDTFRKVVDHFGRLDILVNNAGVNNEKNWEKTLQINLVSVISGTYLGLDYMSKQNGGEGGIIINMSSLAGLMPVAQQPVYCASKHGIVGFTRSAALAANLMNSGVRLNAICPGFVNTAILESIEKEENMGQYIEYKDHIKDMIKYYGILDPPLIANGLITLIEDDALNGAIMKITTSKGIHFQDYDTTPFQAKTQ
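20 nM HPGD preincubated 15 min at room temperature with compound in 50 mM Tris-HCl pH 8, 0.01% Tween 20. Started with 1 mM NAD+ and 30 uM prostaglandin E2; NADH fluorescence (360/450 nm) read 5 times over 30-s intervals, last minus first.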
HTT aggregate – inhibitors of mutant huntingtin aggregate formation in PC12 cells. Potency, µM (highest dose often 46.1 µM), for the others: at the highest dose activity change, negative = inhibition, actives largely listed as inhibitors. 220,000 compounds, 1.1% hits. AID 1688. PC12 HttQ103-GFP aggregates, Acumen cytometry, 40 h; note: potency is the fitted concentration of half-maximal effect; % is set by controls: 0 for no effect and ±100 for the full control effect; nearly all actives have a fitted effect of over 60% in size
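Read-out: GFP aggregate count by laser scanning cytometer (488 nm excitation, 500-530 nm emission, 1–25 µm objects >6 SD above background). Cells: PC12, inducible HTTex1-Q103-GFP, 100 nM tebufenozide; compounds titrated.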
IMPase cell inh – cell-permeable inhibitors of inositol monophosphatase (IMPase) | CHO-M1 cells, IP1 accumulation, HTRF TR-FRET ratio | inhibition (IP1 accumulation), % at 46.1 µM | 120,000 tested, under 10 active; active = well fitted curve in the direction sought with a large enough effect in the signal ratio, not every such curve was filed as active; inconclusive = small, poorly fitted or top-dose-only effect, or a change in a side signal; inactive = no such curve, though single readings can be large or run the other way; the % refers to the signal ratio;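 note: cells stimulated with carbachol in lithium chloride buffer; plate controls were DMSO basal wells for no effect and reference inhibitor wells for full effect; higher means more IMPase inhibition seen as more IP1 and lower FRET ratio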
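CHO-M1 cells (CHO stably expressing M1 receptor), compound up to 46 uM final, stimulated with carbachol (50 uM as added) in buffer with 50mM LiCl, pH 7.4, 30 min at 37C. Cytosolic IP1 read by TR-FRET; AC50 from Hill fits.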
HTT ATP protect – Huntington cell model cytoprotection by ATP luminescence; PC12 HTT-Q103 induced, cytoprotection, ATP luminescence, 40 h; AID 1471; Potency, µM (doses to about 56.4 µM), without a hit: cytoprotection (ATP increase), hits mostly activators; 230,000 compounds, 0.14% hits; note: potency is the fitted concentration of half-maximal effect; % of control where 0% means no effect; nearly all actives have a fitted effect of over 45% in size
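Quantitative HTS on tebufenozide-induced (100 nM) PC12 cells expressing HTTQ103 exon 1–GFP; compounds tested as a concentration series; survival measured via cellular ATP.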
ALDH1A1 block – ALDH1A1 (human) enzyme inhibition; Purified ALDH1A1, NADH fluorescence, propionaldehyde substrate; Potency, µM (titrated, usually from 75.3 µM), for the others: at the top dose activity, negative = inhibition, usual class: inhibitors; 220,000 compounds, 7.3% hits; AID 1030; active = well fitted inhibition curve with a large enough effect, not every such curve was filed as active; inconclusive = small, poorly fitted or top-dose-only effect, or another doubt; inactive = no such curve, though single readings can be large or run the other way;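 note: potency is the fitted concentration of half-maximal effect; plate controls were no enzyme wells and a reference inhibitor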
Target sequence (P00352 whole entry, looked up): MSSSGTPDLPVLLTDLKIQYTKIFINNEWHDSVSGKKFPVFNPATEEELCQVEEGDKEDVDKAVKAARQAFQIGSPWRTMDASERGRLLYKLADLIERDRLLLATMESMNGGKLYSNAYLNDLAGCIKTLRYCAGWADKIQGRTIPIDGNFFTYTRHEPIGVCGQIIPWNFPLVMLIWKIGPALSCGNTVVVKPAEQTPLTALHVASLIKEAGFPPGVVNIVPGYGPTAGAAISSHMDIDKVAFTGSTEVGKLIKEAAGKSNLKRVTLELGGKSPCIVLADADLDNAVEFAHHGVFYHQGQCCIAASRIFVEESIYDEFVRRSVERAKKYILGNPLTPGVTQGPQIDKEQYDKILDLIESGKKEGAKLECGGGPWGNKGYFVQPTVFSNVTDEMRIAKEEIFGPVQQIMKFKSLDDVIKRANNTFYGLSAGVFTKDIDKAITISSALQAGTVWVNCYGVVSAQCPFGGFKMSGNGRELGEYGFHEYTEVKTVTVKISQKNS
IMPase Li cell – membrane-permeable IMPase blocker, potentiated with lithium; CHO-M1 cells, IP1 TR-FRET (IP-One), carbachol + lithium; Potency, µM (highest dose often 59.4 µM), for the others: top-dose activity, negative = IMPase inhibition, usual class: inhibitors; 210,000 compounds, 0.35% hits;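 note: IP1 builds up when IMPase is blocked and the TR-FRET signal falls; potency is the fitted concentration of half-maximal effect; plate controls were basal vehicle for no effect and high inhibitor control for full effect; nearly all actives have a fitted effect of over 50% in size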
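Lithium-sensitised IP1 accumulation assay; M1-expressing CHO cells treated 30 min at 37C with compound. Competitive antibody detection by time-resolved FRET followed a 10 min room-temperature lysis step.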
* = called active by the depositor; u = inconclusive; x = no result shown; ! = not active in a repeat; [ ] = dose if it differs, or a comment. Unless noted, calls come from the whole dose curve; as a rule, active = well fitted curve in the direction sought with a large enough effect; inconclusive = small, poorly fitted or top-dose-only effect, or another doubt; inactive = no such curve, though single readings can be large; an effect the other way counts as inactive or inconclusive.

SMILES | HPGD block | HTT aggregate | IMPase cell inh | HTT ATP protect | ALDH1A1 block | IMPase Li cell
O=C1NC(=S)NC(=O)C1=Cc1cccn1-c1ccc(O)cc1 | x | u | x | -60.9% | 20µM* | 22.9%
O.O.[NH-]C1(C(=O)O)CCCC1.[NH-]C1(C(=O)O)CCCC1.[Ni+2] | -7.5% | x | x | 7.7%[10 µM] | -5.5%[13.5 µM] | -10.6%
Cc1ccc(N2C(=O)NC(=O)/C(=C/c3cnc(-c4ccccc4)nc3)C2=O)cc1C | 20µM* | 12.0% | x | x | u | 1.2%
O=C(OC1CCN(CCCl)CC1)C(c1ccccc1)c1ccccc1 | -10.9% | x | 17.2 | -2.6%[1.9 µM] | 8.91µM* | 13.6%
NC[C@@H](O)CSP(=O)(O)O | -7.3% | x | x | -4.4%[10 µM] | 5.5%[13.5 µM] | 0.9%
COc1cc2c(cc1OC)-c1c(O)c(OC)cc3c1[C@@H](C2)N(C)CC3 | x | x | x | -21.9% | x | x
COc1ccc(N2C(=O)NC(=O)/C(=C/c3ccc(N4CCOCC4)cc3)C2=O)cc1 | x | 4.9% | x | -52.4% | 10µM* | 7.7%
CN1C(=O)C(=Cc2ccccc2OCc2ccccc2Cl)C(=O)N(C)C1=O | 15.8µM* | -5.3% | 5.6 | 0.0%[1.9 µM] | 2.82µM* | -2.0%
Nc1nc(N)c(Cn2ccnc2)c(=O)[nH]1 | 3.1% | x | x | 1.5%[10 µM] | -0.5%[13.5 µM] | -1.1%
CN1C(=O)C(=Cc2ccc(N3CCCCCC3)cc2)C(=O)N(C)C1=O | x | -0.6%[9.22 µM] | x | -8.9%[10 µM] | 0.112µM* | x
CN1C(=O)/C(=C/c2cccn2-c2ccc3ccccc3c2)C(=O)NC1=S | 14.1µM* | -3.1% | 17.0 | 0.1% | u | 21.8%[38.3 µM]
O=C1NC(=O)N(Cc2ccc(F)cc2)C(=O)/C1=C\c1ccc(N2CCCC2)cc1 | x | -7.8%[9.22 µM] | x | -20.1%[10 µM] | 0.251µM* | x
O=C1NC(=O)C(=Cc2ccccc2OCCOc2ccc([N+](=O)[O-])cc2)C(=O)N1 | x | -1.3% | x | -36.0% | 14.1µM* | 9.2%
Cc1ccc(-n2nnnc2SCC(=O)Nc2sc(C)c(C)c2C#N)cc1C | -19.8% | 30.6% | u | -28.2%[10 µM] | 15.8µM* | 15.8%[38.3 µM]
CCOP(=S)(OCC)SCC(=O)NC(C)(CC)C(=O)O (stereo not given) | -7.8% | 2.6% | 2.8 | 2.0% | 4.8% | -10.1%[38.3 µM]
Cc1cccc(N2C(=O)NC(=O)/C(=C\c3ccc(N4CCOCC4)cc3)C2=O)c1 | x | -0.7%[9.22 µM] | x | 12.7%[10 µM] | x | x
O=C1N=C(N2CCCCC2)SC1=C1CCCCC1 | 20µM* | 18.8% | 13.6 | -12.3% | 8.91µM* | 18.0%[38.3 µM]
Cc1c(C(=O)c2ccccc2)c2ccccc2n1C | x | -24.2%[9.22 µM] | x | -3.7%[10 µM] | x | x
Cc1ccc(C(=O)c2ccc(CC(=O)O)n2C)cc1 | 15.8µM*! | -3.2%[20.6 µM] | 2.2[20.6 µM] | -97.5% | 1.9% | 6.8%
C=CCOc1ccc(CC2C(=O)N(C)C(=O)N(C)C2=O)cc1 | -2.2% | 9.3% | -6.2 | -4.4%[10 µM] | u | -6.4%
CCCN1CCO[C@@H]2c3cc(O)ccc3OC[C@@H]21 | u | x | -4.0 | 0.7% | u | 14.1%
Brc1cccc(-c2ccccc2)c1 | -2.1% | x | x | -32.4% | 10.4% | -5.4%
Cc1ccc(N/N=C/c2c(O)n(-c3ccccc3)c(=O)[nH]c2=O)cc1 | x | -2.6% | x | -32.7% | 11.2µM* | 8.7%
CN(C)CS/C(N)=N/[C@H](O)C(Cl)(Cl)Cl | -10.5% | x | x | -7.4%[10 µM] | 3.16µM* | -4.3%
O=C(c1ccc(CS(=O)(=O)c2ccccc2)o1)N1CCC2(CC1)OCCO2 | -6.2% | -22.2% | 9.2 | -2.4%[0.074 µM] | 22.4µM* | 10.5%[38.3 µM]
SMILES | HPGD block | HTT aggregate | IMPase cell inh | HTT ATP protect | ALDH1A1 block | IMPase Li cell
C[C@]12O[C@H](C[C@]1(O)CO)n1c3ccccc3c3c4c(c5c6ccccc6n2c5c31)CNC4=O | x | 1.58µM* | x | -97.5% | x | x
O=C(OCC(=O)N1CCN(c2ccccc2)CC1)c1cnc(Cl)c(Cl)c1 | x | -5.4% | x | -28.2% | 8.91µM* | 11.5%
CCN(CC)c1ccc(C=C2C(=O)N(C)C(=S)N(C)C2=O)o1 | -12.6% | 1.4% | x | x | -13.9% | 5.8%
CN1CCC(OC(=O)Cc2ccccc2)CC1 | x | -10.3%[9.22 µM] | x | 0.7%[10 µM] | 9.3% | 17.7%
CN1C(=O)C(=Cc2ccc(N3CCOCC3)c([N+](=O)[O-])c2)C(=O)N(C)C1=O | x | 15.1% | x | -50.9% | u | -1.4%
NC(=O)c1ncn([C@@H]2O[C@H](CO)[C@@H](O)[C@H]2O)n1 | -4.0% | 8.3% | 9.7 | -64.6% | 25.1µM*! | -3.0%
CC(C)c1ccc(C(O)(C(=O)O)c2ccc(C(C)C)cc2)cc1 | -0.5% | x | x | -7.4%[10 µM] | 6.2%[13.5 µM] | -5.4%
CCCCn1c(O)c(C(CC)=Nc2ccc(OCC)cc2)c(=O)[nH]c1=O | -14.7% | -2.4% | 2.4 | -0.3%[0.074 µM] | 1.8% | 30.4%[38.3 µM]
O=Cc1cn(Cc2ccccc2F)c2ccccc12 | x | u | x | -68.8% | 0.447µM* | 6.6%
CC(C)c1ccc(N2C(=O)NC(=O)/C(=C\C=C\c3ccco3)C2=O)cc1 | x | u | x | -76.6% | 21.5% | -5.3%
CN1CCN(Cc2cc(C(C)(C)C)c(O)c(C(C)(C)C)c2)CC1 | 5.9% | 21.7% | 9.0 | 8.4%[10 µM] | 22.4µM* | 38.4%[38.3 µM]

Source: PubChem
